Measured values from article PMC9574860, “Chemical Toolkit for PARK7: Potent, Selective, and High-Throughput” (Journal of Medicinal Chemistry, 2022).
Hit rate of the full screen: of about 7,900 compounds, about 400 (5.1%) showed an effect of 50% or more. What follows is part of a selection rich in strong results, with near analogues and random picks from the rest.

Target: Parkinson's disease protein 7 (PARK7/DJ1) (human, UniProt Q99497)
Experiment: primary screen, percent inhibition; read as competition with a fluorescent probe by fluorescence polarization; higher = more effect of the substance
Conditions: 100 µM
Method in brief: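 Covalent fragments at 100 μM final were incubated 2 h with 0.2 μM PARK7, then 20 nM probe JYQ-107 added for a further 2 h. Fluorescence polarization read at 480/520 nm; relative FP loss versus reference controls gave remaining enzyme activity.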

Parkinson's disease protein 7 (PARK7/DJ1), sequence (Q99497 whole entry, looked up): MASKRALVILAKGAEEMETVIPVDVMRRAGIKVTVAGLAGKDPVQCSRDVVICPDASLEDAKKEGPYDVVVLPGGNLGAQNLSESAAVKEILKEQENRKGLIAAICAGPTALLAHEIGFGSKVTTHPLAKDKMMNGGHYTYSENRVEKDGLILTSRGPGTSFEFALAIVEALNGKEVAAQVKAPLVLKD

Row | Structure (SMILES) | Inhibition %
1 | O=C(CCl)N1CCc2[nH]c3ccccc3c2C1 | -3.49%
2 | Cl.O=C(CCl)NCC(c1ccccc1Cl)N1CCCC1 (stereo not shown) | 3.25%
3 | O=[N+]([O-])c1ccc(C(F)(F)F)c(S(=O)(=O)F)c1 | 102%
4 | C=CC(=O)N1CCCC(c2nnc3n2CCC3)C1 (stereo not shown) | 5.59%
5 | O=C(CCCCl)N1CCCCC1 | 2.86%
6 | COc1cccc(NC(=O)CCl)c1 | 19.1%
7 | COc1ccc(NC(=O)CCl)cc1S(=O)(=O)N(C)C | 9.41%
8 | C=CC(=O)N1CCCC1C (stereo not shown) | 7.71%
9 | C=CC(=O)N1CCN(c2cccc(OC(F)F)c2)CC1 | 6.79%
10 | Cn1cc(C(=O)CCl)cn1 | 77.2%
11 | O=C(CCl)c1ccc2c(c1)COC2 | 72.7%
12 | COc1ccc(N2CCN(CC3CO3)CC2)cc1 (stereo not shown) | 12.9%
13 | CC(=O)NCc1ccc(S(=O)(=O)NC(=O)CCl)cc1 | 3.06%
14 | C=CC(=O)NCCCc1cnn(C)n1 | 5.99%
15 | O=C(CCl)Nc1ccc(Cl)cc1Cl | 18%
16 | O=C(CCl)NCc1ccc(-c2ccc(Cl)cc2)o1 | 18.1%
17 | C=CC(=O)N1CCN(c2ncnc3sc(C)cc23)CC1 | 0.554%
18 | CCOC(=O)C1CCN(C(=O)CCl)CC1 | 19.7%
19 | C=CCNC(=O)C(C#N)=Cc1cc(F)ccc1F | 6.92%
20 | CN(C)S(=O)(=O)c1ccc(NC(=O)CCCl)cc1 | 7.94%
21 | C=CC(=O)N1CC(=O)NC2CCCCC21 (stereo not shown) | 24.2%
22 | O=C(CCl)Nc1cc(C(=O)O)cc(C(=O)O)c1 | 1.39%
23 | C=CC(=O)Nc1ccc2c(c1)CCC(C)(C)O2 | 6.26%
24 | O=c1[nH]nc(-c2cccs2)o1 | 12.1%
25 | Cc1cc(C)n(S(=O)(=O)N2CCCCC2)n1 | 7.02%
26 | CC(C)(C)OC(=O)N1CCC(B2OC(C)(C)C(C)(C)O2)C1 (stereo not shown) | 1.29%

Row | Structure (SMILES) | Inhibition %
27 | Cc1ccc(C(=O)O)cc1B1OC(C)(C)C(C)(C)O1 | 9.09%
28 | C=CC(=O)N1CCc2cc(F)ccc2C1 | 10.6%
29 | Fc1ccc(C2=NOC(CCl)C2)cc1 (stereo not shown) | -2.86%
30 | O=C(CCl)Nc1ncc([N+](=O)[O-])s1 | 96.3%
31 | CN(CCN1C(=O)CCC1=O)Cc1nc2c(s1)CCCC2 | 9.47%
32 | CN(Cc1cccnc1)C(=O)n1ccnc1 | 10.8%
33 | NCC1CCCCN1C(=O)C=Cc1ccccn1 (stereo not shown) | 1.06%
34 | ClCCCc1nc2ccccc2o1 | 16.4%
35 | O=S(=O)(F)CCn1nnc(-c2ccccc2)n1 | 35.7%
36 | Cl.NCCN1C(=O)CSC1=O | 75.6%
37 | CS(=O)(=O)N1CCCc2cc(C(=O)CCl)ccc21 | 76.4%
38 | O=C(CCl)NCC#Cc1ccccc1 | 1.08%
39 | C=CC(=O)N[C@H]1C[C@H](c2ccccc2F)C1 | 10.2%
40 | c1cc2ccc(OCC3CO3)cc2[nH]1 (stereo not shown) | 5.75%
41 | CCn1cc(S(=O)(=O)Oc2cccc(F)c2)nc1C | 3.67%
42 | O=c1onc(-c2ncccn2)n1Cc1ccccc1F | 1.26%
43 | O=C(CCl)Nc1ccccc1SC(F)F | 9.47%
44 | O=C(CCl)c1ccc(NC(=O)c2ccco2)cc1 | 90.6%
45 | CC1(C)OB(c2cccc3scnc23)OC1(C)C | 3.85%
46 | NC(=O)N1CCc2cc(S(=O)(=O)F)ccc21 | 10.9%
47 | O=S(=O)(F)c1cccc(Br)c1 | 16.4%
48 | CCOc1cc(C)c(C)cc1S(=O)(=O)n1ccnc1C | 2.71%
49 | N#CC(=Cc1ccccc1)C(=O)Nc1nncs1 | 3.58%
50 | C=CC(=O)Nc1cccc(C(F)F)c1 | 6.09%
51 | O=C(C=Cc1cnc2ccccc2n1)N1CCCCC1 | 9.55%
52 | Cc1ccc(CN(C)C(=O)Cn2cnc(C#N)n2)c(C)c1 | 3.86%

Row | Structure (SMILES) | Inhibition %
53 | CCN1CCN(c2ccc(NC(=O)CCl)cc2)CC1.Cl | 37.8%
54 | Cc1ccc(NC(=O)CN(C)C(=O)CCl)cc1 | 96.5%
55 | O=C(C1CCOCC1)N1CCC(CS(=O)(=O)F)CC1 | 20.1%
56 | Cc1ccc(Sc2ccc(NC(=O)CCl)cc2)cc1C | 34.5%
57 | CC(C)(C)c1ccc(NC(=O)CCl)cc1 | 100%
58 | COc1ncc(B2OC(C)(C)C(C)(C)O2)cn1 | 4.41%
59 | CN1Cc2cc(C(=O)CCl)ccc2NC1=O | 11.5%
60 | CCC(=O)N1CCc2cc(C(=O)CCl)ccc21 | 3.43%
61 | Cc1cc(C(=O)CCl)c(C)n1-c1ccc2c(c1)OCCO2 | 63.9%
62 | Cc1ccc(-n2cc(SC(=O)N(C)C)cn2)cc1 | 6.2%
63 | C=CC(=O)NCc1cnn2ccccc12 | 19.8%
64 | CC(C)NC(=O)C(C#N)=Cc1cc(F)ccc1F | 1.67%
65 | N#Cc1ccc(C(=O)O)[nH]1 | 7.43%
66 | O=S(=O)(F)CCSc1nnc2ccccn12 | 53.9%
67 | Cc1ccc(B2OC(C)(C)C(C)(C)O2)cc1[N+](=O)[O-] | 3.85%
68 | O=C(CCl)Nc1cccc(C(=O)N2CCSCC2)c1 | 6.3%
69 | Cc1cc(NC(=O)CCl)n(-c2ccccc2)n1 | 29.6%
70 | C=CC(=O)N1CC(S(=O)(=O)N2CCc3ccccc32)C1 | 3.57%
71 | COC(=O)C1CC(S(=O)(=O)F)CN1C(=O)C1CCOCC1 (stereo not shown) | 9.64%
72 | O=C(O)CCN1C(=O)CSC1=O | 13%
73 | Cc1oc(C(N)=O)cc1C(=O)CCl | 30.9%
74 | CN(C)CCn1c(S)nc2ccccc2c1=O | 82.9%
75 | O=C(CCl)NCCc1ccc2c(c1)OCCO2 | 47.9%
76 | CC(C)(C)n1nccc1B1OC(C)(C)C(C)(C)O1 | 6.06%
77 | Cl.O=S(=O)(F)CCC1CCCCN1 (stereo not shown) | 1.97%
78 | CC(C)(C)Nc1cc(F)c(S(=O)(=O)F)cc1N | 7.67%

Row | Structure (SMILES) | Inhibition %
79 | O=C(O)c1ccc(S(=O)(=O)F)cc1 | 49.1%
80 | O=C(Nc1cccc(S(=O)(=O)F)c1)C1(CF)CCOCC1 | 95.3%
81 | C=CC(=O)NCC1CCSC1 (stereo not shown) | 5.45%
82 | Cn1cc(C(=O)CCl)nn1 | 3.33%
83 | O=C(CCl)NC(=O)c1cccc([N+](=O)[O-])c1 | 31.5%
84 | O=C(CCCl)N1CCc2ccccc21 | 3.9%
85 | CC1CC(Sc2cnccn2)C(=O)O1 (stereo not shown) | 48.8%
86 | CC1(S(=O)(=O)NC2CN(c3ccc(F)cc3)C2=O)CC1 (stereo not shown) | 10.3%
87 | C=CC(=O)N(CC)C1CCOC(C)(C)C1 (stereo not shown) | 8.38%
88 | C=CC(=O)N1CCN(S(=O)(=O)CC)C[C@H]1C | 12.6%
89 | CCN1CCN(c2oc(-c3ccco3)nc2C#N)CC1 | 9.73%
90 | CC1(C)CC(OS(C)(=O)=O)CCO1 (stereo not shown) | 8.17%
91 | Cc1ccc(C=CS(=O)(=O)Nc2cc(C)nn2C)cc1 | 20%
92 | Cc1cc(B2OC(C)(C)C(C)(C)O2)on1 | 27.5%
93 | CN(Cc1cc(Br)cs1)C(=O)CCl | 42.9%
94 | O=C(CCl)N1c2ccccc2Sc2ccc(Cl)cc21 | 6.3%
95 | CN1CN=C(S)NC1 | 3.57%
96 | C=CC(=O)N1CCOCC1CC (stereo not shown) | 7.47%
97 | O=C1CCc2cc(C(=O)CCl)ccc2N1 | 52.8%
98 | CC1CC1C(=O)N1CCCCC1CCS(=O)(=O)F (stereo not shown) | 57.7%
99 | O=C(CCl)N1CCC(Cc2ccccc2)CC1 | 31.1%
100 | COc1ccc(NS(=O)(=O)C=Cc2ccccc2)cn1 | 59.9%
101 | O=[N+]([O-])c1cccc(S(=O)(=O)F)c1 | 99.2%
102 | C=CC(=O)NC1C(C)C(OC)C12CCC2 (stereo not shown) | 50%
103 | Cc1ccc(CNC(=O)n2ccnc2)cc1 | 104%
104 | O=c1[nH]c(=O)n(CCC2OCCO2)cc1Cl | 5.36%

Row | Structure (SMILES) | Inhibition %
105 | C=CC(=O)N1CCC(CN(C)Cc2scnc2C)C1 (stereo not shown) | 13.2%
106 | C=CC(=O)NCC1CCCc2ccccc21 (stereo not shown) | 4.88%
107 | C=CC(=O)N1CCC(CCF)CC1 | 5.32%
108 | N#Cc1ccnc(S)c1 | 67%
109 | Cc1ccc(NS(=O)(=O)CCCS(=O)(=O)F)nc1 | 80.1%
110 | COC(=O)c1ccccc1CS(=O)(=O)F | 7.86%
111 | Cn1cnc(NS(=O)(=O)c2ccc(S(=O)(=O)F)cc2)n1 | 5.05%
112 | Cc1cc(B2OC(C)(C)C(C)(C)O2)cc(N)n1 | 5.05%
113 | O=C(CCl)Nc1ccc(I)cc1 | 93.2%
114 | O=C(O)CC1OCCCO1 | -4.03%
115 | CN(C(=O)CCl)c1ccc([N+](=O)[O-])cc1 | 93.5%
116 | O=S(=O)(F)c1ccc(S(=O)(=O)Nc2ncccc2Cl)cc1 | 32.9%
117 | O=C(CCl)N(C1CCCC1)C1CCS(=O)(=O)C1 (stereo not shown) | 7.16%
118 | Cc1ccc(C=CS(=O)(=O)Nc2cnn(CCO)c2)cc1 | 14.7%
119 | O=C(CCl)Nc1cccc(S(=O)(=O)N2CCOCC2)c1 | 8.1%
120 | Fc1ccccc1OCC1CO1 (stereo not shown) | 54.7%
121 | C=CC(=O)N1CCC(C(=O)N(C)c2ccccc2)C1 (stereo not shown) | 9.62%
122 | CC(C)NC(=O)C(C#N)=Cc1cccc(O)c1 | 19.6%
123 | C=CC(=O)NC(C)(C)c1cnn(C)c1 | 3.17%
124 | CN(C)c1nccc(CNCc2ccc(B(O)O)cc2)n1 | -0.514%
125 | CC(c1cc2ccccc2o1)N(C)C(=O)CCl (stereo not shown) | 96.1%
126 | C=CC(=O)NCC1CC2(CCC2)CO1 (stereo not shown) | 5.74%
127 | O=C(CCl)NC1CCOCC1 | 10.5%
